# EPAC1 antag – antagonists of human EPAC1. O95398. EPAC1 GEF assay, Rap1b-BODIPY-GDP exchange fluorescence. Potency, µM (doses to about 115 µM), without a hit: top-dose activity change, negative = inhibition, hits mostly inhibitors. hit rate 0.14% among 360,000. AID 720709;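 further: plate controls were vehicle for no effect and positive control for full effect; nearly all actives have a fitted effect of over 50% in size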
# ALOX12 inh – blocks human arachidonate 12S-lipoxygenase | P18054 | purified 12hLO, xylenol orange hydroperoxide absorbance | Potency, µM (top dose mostly 108 µM), inactives show at the top dose activity change, negative = inhibition, usual class: inhibitors | hit rate 1.1% among 580,000 | AID 1671190; further: on the % scale 0 is the no-effect control and ±100 the full control effect
#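 Purified human 12hLO at 150 nM in 25 mM Hepes, 0.01% Triton X-100, pH 7.0, preincubated 15 min at room temperature with compound. Reaction started with 40 uM arachidonic acid, 30 min at room temperature. Hydroperoxide measured by Fe-xylenol orange, 573/405 nm absorbance ratio.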
# USP1 inh – inhibitors of human USP1/UAF1 deubiquitinase | O94782 | recombinant USP1/UAF1, Ub-Rhodamine cleavage fluorescence | Potency, µM (titrated, usually from 57.1 µM), for the others: at the top dose activity change, negative = inhibition, most hits filed as inhibitors | hit rate 0.23% among 390,000 | AID 743255; further: on the % scale 0 is the no-effect control and ±100 the full control effect; nearly all actives have a fitted effect of over 60% in size
# Target sequence (O94782 whole entry, looked up): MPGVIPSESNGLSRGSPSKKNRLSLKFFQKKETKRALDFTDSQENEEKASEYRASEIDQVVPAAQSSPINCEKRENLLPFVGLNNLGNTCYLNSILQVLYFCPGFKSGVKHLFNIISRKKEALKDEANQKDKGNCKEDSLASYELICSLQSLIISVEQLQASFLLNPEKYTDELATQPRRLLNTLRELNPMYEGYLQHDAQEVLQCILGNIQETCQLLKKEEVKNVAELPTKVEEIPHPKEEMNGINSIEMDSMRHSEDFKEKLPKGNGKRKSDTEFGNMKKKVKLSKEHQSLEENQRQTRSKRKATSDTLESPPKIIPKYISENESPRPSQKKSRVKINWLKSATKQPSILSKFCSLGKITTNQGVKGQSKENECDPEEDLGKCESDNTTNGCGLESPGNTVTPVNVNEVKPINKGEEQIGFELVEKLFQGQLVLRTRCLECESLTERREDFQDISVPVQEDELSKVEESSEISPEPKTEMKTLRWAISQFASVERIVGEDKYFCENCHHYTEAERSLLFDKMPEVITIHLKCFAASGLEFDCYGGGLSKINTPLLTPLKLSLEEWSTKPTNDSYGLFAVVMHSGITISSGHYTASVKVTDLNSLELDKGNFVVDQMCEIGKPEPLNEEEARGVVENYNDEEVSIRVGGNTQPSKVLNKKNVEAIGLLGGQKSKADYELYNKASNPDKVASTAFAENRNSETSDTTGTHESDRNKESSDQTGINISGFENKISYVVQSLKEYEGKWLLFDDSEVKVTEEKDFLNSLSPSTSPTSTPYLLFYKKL
#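 USP1/UAF1 complex (1 nM) preincubated 15 min at room temperature with compound, then Ub-Rho substrate (150 nM final) added. Kinetic fluorescence at 480/540 nm over 6 reads at 60 s intervals; 50 mM HEPES pH 7.8, 0.5 mM EDTA, 0.1 mg/ml BSA, 1 mM TCEP, 0.01% Tween-20.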
# EPAC2 antagonist – blocks human EPAC2 exchange factor; Q8WZA2; EPAC2 GEF exchange of Rap1B-BODIPY-GDP, fluorescence; Potency, µM (top dose mostly 114 µM), without a hit: at the highest dose activity, negative = inhibition, most hits filed as inhibitors; hit rate 0.18% among 360,000; AID 720708; further: on the % scale 0 is the no-effect control and ±100 the full control effect; nearly all actives have a fitted effect of over 45% in size
# EPAC2 agonist – activates human EPAC2 exchange factor; Q8WZA2; EPAC2 activation, biochemical qHTS; response scale: 100% = 6.5 mM cAMP response; Potency, µM (series often up to 154 µM), for the others: at the top dose activation, most hits filed as activators; hit rate 0.079% among 360,000; AID 720711; further: nearly all actives have a fitted effect of over 50% in size
#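 Compounds were titrated in qHTS against a Rap1B-BODIPY-GDP (250 nM) complex with EPAC2 (100 nM) and GDP (50 uM). BODIPY-GDP release tracked at 480/540 nm over 30 min at room temperature, normalized to 6.5 mM cAMP.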
# EPAC1 ag – EPAC1 (human) agonism; hit rate 0.073% among 360,000; Potency, µM (highest dose often 154 µM), for the others: at the highest dose activation, usual class: activators; EPAC1 agonist qHTS, biochemical assay; response scale: 100% = response to 6.5 mM cAMP; further: nearly all actives have a fitted effect of over 60% in size
#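 Normalized to 6.5 mM cAMP, activity reflects EPAC1-catalysed release of BODIPY-GDP from Rap1B, followed kinetically over 30 min at 480 nm excitation, 540 nm emission. Reaction contained 100 nM EPAC1, 250 nM Rap1B-BODIPY-GDP, 50 uM GDP.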
# * marks the source's active call; other numbers are inactive results; u = inconclusive; x = not tested or not shown; ! = not confirmed by another sample; [ ] = dose if it differs, or a comment. An excerpt weighted towards active compounds, which were near 1.3% of everything screened. The call rests on the fitted dose curve; in most records, active means well fitted curve in the direction sought with a large enough effect; inconclusive means small, poorly fitted or top-dose-only effect, or another doubt; inactive means no such curve, though single readings can be large; an effect the other way counts as inactive or inconclusive. Potency means the concentration at half of the fitted maximal effect.
SMILES,EPAC1 antag,ALOX12 inh,USP1 inh,EPAC2 antagonist,EPAC2 agonist,EPAC1 ag
Nc1nc(COC(=O)c2c(Cl)cccc2Cl)nc2ccccc12,x,4%,x,x,x,x
O=S1(=O)N=C(SCCO)c2ccccc21,-9%,u,-1%,-4%,3%,5%
Cc1ccccc1C(=O)NNC(=S)NC(=O)c1ccc(Cl)cc1Cl,-1%,u,18%,-3%,14%,14%
CCCCCCSC1=C(C#N)C(=O)NC2(CCCCC2)S1,5%,45µM*,-23%,-22%,-14%,-7%
O=C(O)/C=C/c1ccc([N+](=O)[O-])o1,-6%,-24%,-5%,1%,4%,7%
O=C(Nc1ccc(Cl)cc1)C(Cl)C(=O)c1ccccc1 (centres undefined),-11%,u,u,-3%,2%,-8%
CC1C(=O)N2CCCc3cc(S(=O)(=O)N(Cc4ccccc4)c4ccccc4)cc1c32 (centres undefined),x,10µM*,x,x,x,x
COc1cc(/C=C2\SC(=S)N(C(C(=O)O)c3ccccc3)C2=O)ccc1O (centres undefined),u,-24%,u,u,-5%,-12%
Cc1cccc(C)c1-n1cccc1/C=C1/C(=N)N2C(=NC1=O)SN=C2S(C)(=O)=O,-14%,u,-18%,u,-2%,-3%
COc1ccccc1NC(=O)c1c(C)nc2ccccc2c1C(=O)O,-8%,14µM*,-9%,3%,-2%,10%
CNC(=O)CSC12CC3CC(CC(C3)C1)C2,x,-27%,x,x,x,x
O=C(C=Cc1ccc(O)cc1)c1ccc(O)cc1O,x,7.9µM*,x,x,x,x
Cc1[nH][nH]c(=O)c1C(c1cc(Br)ccc1O)c1c(C)[nH][nH]c1=O,-3%,0%,-8%,4%,-2%,0%
CC(=O)c1c(C)oc2c(Br)cc(NS(=O)(=O)c3ccc(Br)cc3)cc12,x,45µM*,-28%,x,x,x
CC(OC(=O)C1CCN(S(=O)(=O)c2ccc(C(C)(C)C)cc2)CC1)C(=O)N1CCOCC1 (centres undefined),2%,45µM*!,-12%,18%,-4%,-3%
O=C(NCCN1CCC(n2c(=O)[nH]c3cc(Cl)ccc32)CC1)c1ccc(F)cc1,x,40µM*,x,x,x,x
CC(c1ccccc1)N(C)C(=O)c1cccc(CS(C)(=O)=O)c1 (centres undefined),x,5%,x,x,x,x
O=C(O)CCc1ccc(-c2ccc(Br)cc2)o1,-9%,45µM*,-19%,14%,3%,4%
COc1ccccc1N1CCN(CCCN2C(=O)C3CCCCN3C2=O)CC1 (centres undefined),-6%,0%,-19%,-5%,9%,-10%
COc1ccc(NC(=O)CSc2nc(O)cc(=O)n2-c2ccccc2OC)cc1,u,u,-14%,0%,11%,4%
C/C(=N\NC(=S)Nc1ccc(C)c(C)c1)c1ccc(N2CCOCC2)cc1,-24%,35µM*,u,-3%,9%,1%
Cc1oc2c(c1C(=O)c1ccc(Cl)cc1)C(=O)C(=O)c1ccccc1-2,-6%,u,u,-8%,7%,-6%
S=C(N/N=C1\CCc2ccccc21)NC1CCCCC1,u,45µM*,-5%,-10%,7%,6%
Cc1cc(C(=S)N2CCOCC2)c(C)n1-c1ccc(Cl)cc1,-10%,20µM*,-25%,-1%,6%,2%
CC(C)(C)NS(=O)(=O)c1cccc(NC(=O)c2ccccc2)c1,x,-22%,x,x,x,x
SMILES,EPAC1 antag,ALOX12 inh,USP1 inh,EPAC2 antagonist,EPAC2 agonist,EPAC1 ag
Cc1ccc2c(c1)c1ccc3c(c1n2C)C(=O)C=CC3=O,-26%,1.1µM*,-22%,-4%,8%,7%
COc1cc(N2C(=O)C=CC2=O)c(OC)cc1Cl,-7%,16µM*,-15%,-7%,10%,-5%
COc1ccc(CN[C@H](C)c2onc(C)c2C(=O)O)cc1,x,28µM*,x,x,x,x
NC(=S)N/N=C/c1ccc(-c2cc(Cl)cc(Cl)c2)o1,4%,40µM*,-21%,16%,7%,-11%
Cc1cc(C)n2nc(C(=O)OCC(=O)c3ccccc3Cl)nc2n1,-1%,-14%,-13%,-2%,8%,1%
O=C(/C=C/c1ccc(Cl)cc1)c1cc(Cl)cc(Cl)c1O,x,3.5µM*,x,x,x,x
C(#CCN1CCN(C(c2ccccc2)c2ccccc2)CC1)COCc1ccccc1,x,-10%,x,x,x,x
O=C(CCC[C@H]1NC[C@@H]2C[C@H]1CN(Cc1ccccc1)C2)Nc1ccc2c(c1)OCCO2,x,-2%,x,x,x,x
Cc1ccc(F)c(NC(=O)/C(C#N)=C(\O)c2ccc(C(C)(C)C)cc2)c1,56µM*,u,22µM*,-23%[57.1 µM],-35%,-11%
Cn1c(C23CC4CC(CC(C4)C2)C3)n[nH]c1=S,7%,u,-3%,1%,-1%,8%
CC(=O)Nc1cc(-c2cccc(NS(C)(=O)=O)c2)cn2c(-c3cccc(C(F)(F)F)c3)cnc12,-5%,u,x,-9%,-2%,-2%
O=C(O)c1cccc(N/N=C/c2cccc3ccccc23)c1,u,u,-21%,-6%,1%,-3%
COc1ccccc1CC(=O)N1CCC(Cc2nc(-c3ccc(F)cc3)no2)CC1,x,-7%,x,x,x,x
CCC(C)[C@H](NC(=O)C1CCC(Cn2nnc3ccccc3c2=O)CC1)C(=O)O (some centres undefined),x,-3%,x,x,x,x
CN(Cc1cccc(C(F)(F)F)c1)C(=O)C1(c2ccc(Cl)cc2)CCOCC1,x,6%[6.33 µM],x,x,x,x
COc1ccc(-c2cc(C(F)F)n3ncc(C(=O)N4CCc5ccccc54)c3n2)cc1,-18%,-6%,-10%,59%,100µM*,-15%
Cn1c(N)c(C(=O)CSc2nnc(-c3c[nH]c4ccccc34)n2C2CC2)c(=O)[nH]c1=O,u,14%,u,50µM*,63µM*,10%
O=C1CCSc2ccc3ccccc3c21,x,5%,x,x,x,x
CCC(C)(C)C1CCc2c(sc(NC(=O)c3ccccc3C(=O)O)c2C#N)C1 (centres undefined),79µM*,-54%,u,-16%,2%,-8%
CC(C)Cn1c(N)c(C(=O)NCC2CCCO2)c2nc3ccccc3nc21 (centres undefined),50µM*,-9%,-20%,-25%,-2%,7%
COc1cc(NS(=O)(=O)c2ccc(NC(=S)NC(=O)c3ccc(F)cc3)cc2)nc(OC)n1,-3%,18µM*,-5%,u,-1%,-3%
Cc1ccc(C)c(-c2csc(Nc3ccc(S(=O)(=O)Nc4nc(C)cc(C)n4)cc3)n2)c1,x,45µM*,x,x,x,x
CCN1C(=O)[C@@H]2[C@@H](c3ccc(SC4CCCCC4)cc3)N3CCCC[C@@]3(C(=O)OC)[C@@H]2C1=O,-23%,40µM*,u,8%,-1%,8%
Cc1cccc(C(=O)N=c2c(C#N)cc3c(=O)n4cccc(C)c4nc3n2Cc2ccco2)c1,50µM*,35µM*!,u,0%,-1%,0%
CCC(C)c1ccc(NC(=O)COC(=O)CCC2CCCC2)cc1 (centres undefined),x,-1%,x,x,x,x

# Screening data as filed in PubChem.
